# From the supplement of paper PMC7411054
# Where a name gives a salt, the structure may show the parent alone.
# Key:
# Assay in all cases: lowest phenotypically active concentration; higher = less potent
# Conditions in all cases: treatment time: 24 h
# A549-TUBA1B-RELA = test system: A549-TUBA1B-RELA
# Method in brief: (§1)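 Phenotypic activity depended on meeting both a deviation and a reproducibility criterion. The fifteen gene-edited A549, HepG2 and WPMY1 reporter lines were treated at 0.3, 1, 3 or 9 µM for 24 h, four wells each, then imaged live with features normalised to solvent control wells. Deviation required ≥3 of 4 wells past the 95th percentile of control Euclidean distances, and reproducibility a median replicate Pearson correlation above the 95th percentile of non-replicates.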
# A549-ACTB-RAB5A = test system: A549-ACTB-RAB5A
# Method in brief: as §1
# HepG2-TUBA1B-RELA = test system: HepG2-TUBA1B-RELA
# Method in brief: as §1
# A549-CANX-COX4 = test system: A549-CANX-COX4
# Method in brief: as §1
# HepG2-ACTB-RAB5A = test system: HepG2-ACTB-RAB5A
# Method in brief: as §1
# HepG2-TP53BP1-CLTA = test system: HepG2-TP53BP1-CLTA
# Method in brief: as §1
# WPMY1-CANX-COX4 = test system: WPMY1-CANX-COX4
# Method in brief: as §1
# A549-TP53BP1-CLTA = test system: A549-TP53BP1-CLTA
# Method in brief: as §1
# WPMY1-TP53BP1-CLTA = test system: WPMY1-TP53BP1-CLTA
# Method in brief: as §1
# WPMY1-TUBA1B-RELA = test system: WPMY1-TUBA1B-RELA
# Method in brief: as §1
smiles,measurement,setting,value
COc1ccc(-n2c(SCCCN3C(=O)c4cccc5cccc(c45)C3=O)nnc2-c2ccncc2)cc1,lowest phenotypically active concentration,A549-TUBA1B-RELA,3 µM
Cc1nc2sccn2c(=O)c1CCN1CCC(=C(c2ccc(F)cc2)c2ccc(F)cc2)CC1 [Ritanserin],lowest phenotypically active concentration,A549-ACTB-RAB5A,9 µM
same,lowest phenotypically active concentration,HepG2-TUBA1B-RELA,9 µM
CCc1ccc(/C=C/C(=O)Nc2ccc(C(C)=O)cc2)o1 [Heclin],lowest phenotypically active concentration,A549-TUBA1B-RELA,9 µM
CCOC(=O)N1CCC(=C2c3ccc(Cl)cc3CCc3cccnc32)CC1 [loratadine],lowest phenotypically active concentration,A549-ACTB-RAB5A,9 µM
COC(=O)C1=CO[C@@H](C)[C@H]2CN3CCc4c([nH]c5ccccc45)[C@@H]3C[C@H]12 [Ajmalicine hydrochloride],lowest phenotypically active concentration,A549-CANX-COX4,9 µM
same,lowest phenotypically active concentration,HepG2-ACTB-RAB5A,9 µM
same,lowest phenotypically active concentration,HepG2-TP53BP1-CLTA,9 µM
same,lowest phenotypically active concentration,WPMY1-CANX-COX4,9 µM
N=C(N)NC(=N)NCCc1ccccc1 [phenformin],lowest phenotypically active concentration,A549-CANX-COX4,9 µM
CC(C)(C)c1cc(/C=C(\C#N)C(N)=S)cc(C(C)(C)C)c1O,lowest phenotypically active concentration,A549-CANX-COX4,9 µM
same,lowest phenotypically active concentration,A549-TP53BP1-CLTA,9 µM
same,lowest phenotypically active concentration,HepG2-ACTB-RAB5A,9 µM
same,lowest phenotypically active concentration,HepG2-TP53BP1-CLTA,9 µM
same,lowest phenotypically active concentration,HepG2-TUBA1B-RELA,9 µM
same,lowest phenotypically active concentration,WPMY1-TP53BP1-CLTA,9 µM
Cc1cccc(-c2n[nH]cc2-c2ccc(F)c(-c3cnn(CCO)c3)c2)n1,lowest phenotypically active concentration,A549-ACTB-RAB5A,9 µM
same,lowest phenotypically active concentration,HepG2-TP53BP1-CLTA,9 µM
same,lowest phenotypically active concentration,WPMY1-CANX-COX4,9 µM
same,lowest phenotypically active concentration,WPMY1-TP53BP1-CLTA,9 µM
same,lowest phenotypically active concentration,WPMY1-TUBA1B-RELA,9 µM
C[C@@H]1CCN(C(=O)CC#N)C[C@@H]1N(C)c1ncnc2[nH]ccc12,lowest phenotypically active concentration,A549-ACTB-RAB5A,9 µM
same,lowest phenotypically active concentration,HepG2-TP53BP1-CLTA,9 µM
Cn1cc(-c2ccc3nnc(Sc4ccc5ncccc5c4)n3n2)cn1,lowest phenotypically active concentration,A549-CANX-COX4,1 µM
same,lowest phenotypically active concentration,A549-TP53BP1-CLTA,1 µM
same,lowest phenotypically active concentration,HepG2-ACTB-RAB5A,1 µM
Cc1cccc(CN2CCN(C(c3ccccc3)c3ccc(Cl)cc3)CC2)c1 (stereo not drawn) [Meclizine dihydrochloride],lowest phenotypically active concentration,A549-ACTB-RAB5A,9 µM
same,lowest phenotypically active concentration,HepG2-TUBA1B-RELA,9 µM
CC[C@H](Nc1ncnc2[nH]cnc12)c1nc2cccc(F)c2c(=O)n1-c1ccccc1 [idelalisib],lowest phenotypically active concentration,A549-ACTB-RAB5A,9 µM
Cc1cccc(C)c1OCC(C)N (stereo not drawn) [mexiletine],lowest phenotypically active concentration,A549-CANX-COX4,≤ 0.3 µM
same,lowest phenotypically active concentration,A549-TP53BP1-CLTA,≤ 0.3 µM
same,lowest phenotypically active concentration,HepG2-ACTB-RAB5A,≤ 0.3 µM
O=c1c(-c2ccc(O)cc2)coc2cc(O)cc(O)c12 [Genistein],lowest phenotypically active concentration,A549-TP53BP1-CLTA,9 µM
same,lowest phenotypically active concentration,A549-TUBA1B-RELA,9 µM
same,lowest phenotypically active concentration,WPMY1-CANX-COX4,9 µM
same,lowest phenotypically active concentration,WPMY1-TP53BP1-CLTA,9 µM
same,lowest phenotypically active concentration,WPMY1-TUBA1B-RELA,9 µM
COc1cc(C)c(/C=C/C(C)=C/C=C/C(C)=C/C(=O)O)c(C)c1C [acitretin],lowest phenotypically active concentration,A549-ACTB-RAB5A,9 µM
same,lowest phenotypically active concentration,WPMY1-CANX-COX4,9 µM
O=C1NCCCc2c1oc1ccc(O)cc21,lowest phenotypically active concentration,A549-ACTB-RAB5A,9 µM
same,lowest phenotypically active concentration,HepG2-TUBA1B-RELA,9 µM
same,lowest phenotypically active concentration,WPMY1-TUBA1B-RELA,9 µM
O=C(/C=C/c1ccc(O)cc1)c1ccc(O)cc1O [Isoliquiritigenin],lowest phenotypically active concentration,A549-TUBA1B-RELA,9 µM
same,lowest phenotypically active concentration,WPMY1-CANX-COX4,9 µM
same,lowest phenotypically active concentration,WPMY1-TP53BP1-CLTA,9 µM
S=c1[nH]cnc2nc[nH]c12 [mercaptopurine],lowest phenotypically active concentration,HepG2-ACTB-RAB5A,9 µM
same,lowest phenotypically active concentration,HepG2-TUBA1B-RELA,9 µM
same,lowest phenotypically active concentration,WPMY1-CANX-COX4,9 µM
same,lowest phenotypically active concentration,WPMY1-TUBA1B-RELA,9 µM
Nc1ncnc2c1ncn2[C@@H]1O[C@H](CO)[C@@H](O)[C@H]1O [Adenosine],lowest phenotypically active concentration,HepG2-ACTB-RAB5A,9 µM
C[C@H](NC(=O)[C@@H](O)c1cc(F)cc(F)c1)C(=O)N[C@@H]1C(=O)N(C)c2ccccc2-c2ccccc21,lowest phenotypically active concentration,WPMY1-CANX-COX4,1 µM
CC(C)N(CCCNC(=O)Nc1ccc(C(C)(C)C)cc1)C[C@H]1O[C@@H](n2cc(Br)c3c(N)ncnc32)[C@H](O)[C@@H]1O,lowest phenotypically active concentration,A549-TP53BP1-CLTA,3 µM
same,lowest phenotypically active concentration,HepG2-ACTB-RAB5A,3 µM
same,lowest phenotypically active concentration,HepG2-TP53BP1-CLTA,1 µM
same,lowest phenotypically active concentration,HepG2-TUBA1B-RELA,9 µM
same,lowest phenotypically active concentration,WPMY1-CANX-COX4,3 µM
same,lowest phenotypically active concentration,WPMY1-TP53BP1-CLTA,9 µM
same,lowest phenotypically active concentration,WPMY1-TUBA1B-RELA,9 µM
CCc1c(C(=O)Nc2cc(S(=O)(=O)N(CC)CC)ccc2O)[nH]c(C)c1C(C)=O,lowest phenotypically active concentration,HepG2-ACTB-RAB5A,9 µM
CC1=C(/C=C/C(C)=C/C=C/C(C)=C/C(=O)O)C(C)(C)CCC1 [isotretinoin],lowest phenotypically active concentration,WPMY1-TP53BP1-CLTA,3 µM
COCCCOc1ccnc(CS(=O)c2nc3ccccc3[nH]2)c1C (stereo not drawn) [rabeprazole],lowest phenotypically active concentration,HepG2-ACTB-RAB5A,9 µM
same,lowest phenotypically active concentration,HepG2-TUBA1B-RELA,9 µM
CC(C)N(CCCNC(=O)Nc1ccc(C(C)(C)C)cc1)C[C@H]1O[C@@H](n2ccc3c(N)ncnc32)[C@H](O)[C@@H]1O,lowest phenotypically active concentration,HepG2-ACTB-RAB5A,9 µM
same,lowest phenotypically active concentration,HepG2-TP53BP1-CLTA,1 µM
same,lowest phenotypically active concentration,HepG2-TUBA1B-RELA,≤ 0.3 µM
same,lowest phenotypically active concentration,WPMY1-TUBA1B-RELA,3 µM
CCCc1cc2c(N3CCN(C4=NCC(C)(C)S4)CC3)ncnc2s1 [MI 2 dihydrochloride],lowest phenotypically active concentration,HepG2-ACTB-RAB5A,9 µM
same,lowest phenotypically active concentration,HepG2-TP53BP1-CLTA,9 µM
